# Source: PMC10668032, “Altered binding affinity of SIX1-Q177R correlates with enhanced WNT5A and WNT pathway effector expression in Wilms tumor”
# In all, about 33,000 sequences were measured (“e-score”: median about -0.05, highest 2% from about 0.38 on). This excerpt belongs to a sample that is enriched for the highest values.
# Biological target: T1, SIX1-Q177R homeodomain (human, UniProt Q15475 108-198, Q177R)
# T1 sequence: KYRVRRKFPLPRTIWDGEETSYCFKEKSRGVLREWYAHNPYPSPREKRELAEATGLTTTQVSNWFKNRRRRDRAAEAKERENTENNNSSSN
# Test: universal protein binding microarray; Universal all-10-mer PBM (8x60K, AMADID 030236), 300 nM GST-tagged protein, Alexa Fluor 488 anti-GST; buffer, salt, pH and temperature not stated (as in Berger); high values mean tight binding
# Conditions: protein: ivt; tags: N-terminal GST; dsDNA, one strand shown
# Method in brief: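 Duplicate protein binding microarrays (universal 'all 10-mer', 8×60K format) were incubated with GST-tagged homeodomains at 300 nM final concentration. Binding was quantified as 8-mer E-scores with the Universal PBM Analysis Suite.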
row,Sequence,binding signal
1,CCCCGAGC,0.198 ± 0.0241 E-score
2,AGGGGGAT,0.23 ± 0.0203 E-score
3,ACTGGGAG,0.223 ± 0.0162 E-score
4,AATACACC,0.46 ± 0.00939 E-score
5,GACACTGC,0.4326 ± 0.00138 E-score
6,TACCCTGA,0.185 ± 0.0156 E-score
7,CCCGACCA,0.204 ± 0.0179 E-score
8,AGTGTGGA,0.162 ± 0.0186 E-score
9,GGACACCA,0.4831 ± 0.00245 E-score
10,GAATACCC,0.159 ± 0.00629 E-score
11,TACCGACA,0.166 ± 0.00446 E-score
12,CGCATACA,0.185 ± 0.00496 E-score
13,GTAACACA,0.223 ± 0.0443 E-score
14,ATGACTCC,0.273 ± 0.00839 E-score
15,CAACTACA,0.2474 ± 0.00148 E-score
16,ATCGTGTA,0.403 ± 0.0236 E-score
17,ATGACACA,0.275 ± 0.0196 E-score
18,AGGGTGGG,0.176 ± 0.00829 E-score
19,ACAACCCC,0.207 ± 0.03 E-score
20,AAACACCC,0.45 ± 0.00506 E-score
21,CACTATCC,0.196 ± 0.0388 E-score
22,AGGTACTC,0.166 ± 0.0232 E-score

row,Sequence,binding signal
1,CACCGGTA,0.345 ± 0.00414 E-score
2,CACGGTGA,0.221 ± 0.0367 E-score
3,CGGGGTGC,0.219 ± 0.0401 E-score
4,TACTCCGA,0.211 ± 0.0155 E-score
5,CACGACTG,0.19 ± 0.0173 E-score
6,ACACATGG,0.185 ± 0.0286 E-score
7,CAGTCGGG,0.196 ± 0.029 E-score
8,ACCCCGCC,0.271 ± 0.018 E-score
9,CCTGTGAC,0.194 ± 0.0117 E-score
10,ACACCCAC,0.4683 ± 0.00307 E-score
11,GTGCTCCA,0.183 ± 0.0244 E-score
12,ACCTCGTG,0.208 ± 0.00536 E-score
13,CCCGCCGG,0.245 ± 0.0587 E-score
14,ACTCCTCT,0.174 ± 0.0278 E-score
15,CCGGGTAA,0.177 ± 0.0166 E-score
16,AGGTCGTG,0.264 ± 0.0209 E-score
17,AGAACACT,0.344 ± 0.0153 E-score
18,CGGTGCTC,0.218 ± 0.0427 E-score
19,CCCTCTAC,0.205 ± 0.0116 E-score
20,CACCCGTC,0.338 ± 0.01 E-score
21,ATAACCCC,0.266 ± 0.0237 E-score
22,AACGGAGT,0.152 ± 0.031 E-score

row,Sequence,binding signal
1,CGAGGCAA,0.186 ± 0.00832 E-score
2,AATAGACA,0.187 ± 0.00716 E-score
3,ACAGCACC,0.1838 ± 0.000898 E-score
4,CAAAACAC,0.321 ± 0.0321 E-score
5,CCGGGATC,0.164 ± 0.0362 E-score
6,CTATACAC,0.379 ± 0.0172 E-score
7,ACACTGTA,0.3506 ± 0.0019 E-score
8,CACAGCCG,0.208 ± 0.0273 E-score
9,AATAGTGT,0.355 ± 0.0289 E-score
10,CCAGGATC,0.193 ± 0.0154 E-score
11,GTTCAGAA,0.18 ± 0.0199 E-score
12,ATCAACAC,0.3939 ± 0.00328 E-score
13,CCCTTGTA,0.2081 ± 0.00151 E-score
14,GTTTCACA,0.161 ± 0.0356 E-score
15,CACACTAA,0.204 ± 0.0117 E-score
16,GACACGTC,0.381 ± 0.00585 E-score
17,GGGGTCAA,0.253 ± 0.0228 E-score
18,CGCACACG,0.24 ± 0.0245 E-score
19,ATCGACTC,0.201 ± 0.019 E-score
20,TACCTACA,0.3116 ± 0.00228 E-score
21,AGTGTCGC,0.4145 ± 0.00339 E-score
22,GTGGTGTA,0.481 ± 0.00765 E-score

row,Sequence,binding signal
1,ACCTGGTG,0.322 ± 0.00697 E-score
2,CGGGTGTA,0.47551 ± 0.00024 E-score
3,ACCCCTAT,0.172 ± 0.00706 E-score
4,ACACACCA,0.415 ± 0.0235 E-score
5,GGCAACAC,0.4138 ± 0.00188 E-score
6,AGAAGGTG,0.302 ± 0.0205 E-score
7,CACCGCGA,0.238 ± 0.0133 E-score
8,TCACCCCA,0.184 ± 0.0578 E-score
9,ACCGCGGT,0.187 ± 0.0496 E-score
10,ACACCCGG,0.4824 ± 0.0027 E-score
11,GGAACACA,0.189 ± 0.0298 E-score
12,AGGTGTGG,0.371 ± 0.0242 E-score
13,CAGTGCAC,0.183 ± 0.0019 E-score
14,ACCCACAG,0.217 ± 0.00978 E-score
15,CCTGTGTA,0.192 ± 0.0408 E-score
16,CTACAACA,0.161 ± 0.0103 E-score
17,ACACAACC,0.219 ± 0.0237 E-score
18,AGCACCCT,0.172 ± 0.0259 E-score
19,CACACGAG,0.238 ± 0.00672 E-score
20,AGGACACC,0.4835 ± 0.000969 E-score
